Measured values published in PubChem BioAssay (NCATS).
Inconclusive results are not listed. Activity calls are given as the source filed them. Unless noted, calls come from the whole dose curve; as a rule, active = well fitted curve in the direction sought with a large enough effect; inconclusive = small, poorly fitted or top-dose-only effect, or another doubt; inactive = no such curve, though single readings can be large; an effect the other way counts as inactive or inconclusive.

Key:
[1] = target: ATP-dependent 6-phosphofructokinase (Trypanosoma brucei brucei) (UniProt O15648); experiment: qHTS Assay to Find Inhibitors of T. brucei phosphofructokinase: hit validation (AID 492961);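 note: luminescence reports ADP formed as PFK phosphorylates fructose-6-phosphate with ATP; % is set by controls: 0 for no effect and ±100 for the full control effect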
ATP-dependent 6-phosphofructokinase (Trypanosoma brucei brucei), sequence (O15648 whole entry, looked up): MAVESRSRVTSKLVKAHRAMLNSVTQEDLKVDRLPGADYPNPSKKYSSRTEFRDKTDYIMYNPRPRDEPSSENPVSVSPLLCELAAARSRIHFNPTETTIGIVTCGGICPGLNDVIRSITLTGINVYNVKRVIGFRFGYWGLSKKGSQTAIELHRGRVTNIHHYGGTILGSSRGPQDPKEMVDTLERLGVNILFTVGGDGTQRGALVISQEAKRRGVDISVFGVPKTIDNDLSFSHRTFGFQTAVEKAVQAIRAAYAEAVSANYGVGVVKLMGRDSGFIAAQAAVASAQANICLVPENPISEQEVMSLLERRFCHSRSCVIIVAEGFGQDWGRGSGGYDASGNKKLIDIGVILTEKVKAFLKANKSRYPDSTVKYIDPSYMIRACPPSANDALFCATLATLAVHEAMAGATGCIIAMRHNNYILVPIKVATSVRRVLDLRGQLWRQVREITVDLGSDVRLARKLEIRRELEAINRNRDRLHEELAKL
Summary of the method: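 PFK 1.25 nM, F6P 0.5 mM, ATP 0.1 mM, MgCl2 5 mM, 0.1 M TEA pH 8.0, Tween20 0.01%, BSA 0.1%; 45 min RT. ADP-Glo two-step detection, luminescence. qHTS titration; curve fitting with curve-class categorization.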

[2] = target: Ubiquitin carboxyl-terminal hydrolase 1 (Homo sapiens) (UniProt O94782); experiment: Inhibitors of USP1/UAF1: Pilot qHTS (AID 504865);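 note: rhodamine fluorescence freed from ubiquitin-rhodamine substrate followed over time; top concentration of the series differs between compounds; % is set by controls: 0 for no effect and ±100 for the full control effect; nearly all actives have a fitted effect of over 35% in size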
Ubiquitin carboxyl-terminal hydrolase 1 (Homo sapiens), sequence (O94782 whole entry, looked up): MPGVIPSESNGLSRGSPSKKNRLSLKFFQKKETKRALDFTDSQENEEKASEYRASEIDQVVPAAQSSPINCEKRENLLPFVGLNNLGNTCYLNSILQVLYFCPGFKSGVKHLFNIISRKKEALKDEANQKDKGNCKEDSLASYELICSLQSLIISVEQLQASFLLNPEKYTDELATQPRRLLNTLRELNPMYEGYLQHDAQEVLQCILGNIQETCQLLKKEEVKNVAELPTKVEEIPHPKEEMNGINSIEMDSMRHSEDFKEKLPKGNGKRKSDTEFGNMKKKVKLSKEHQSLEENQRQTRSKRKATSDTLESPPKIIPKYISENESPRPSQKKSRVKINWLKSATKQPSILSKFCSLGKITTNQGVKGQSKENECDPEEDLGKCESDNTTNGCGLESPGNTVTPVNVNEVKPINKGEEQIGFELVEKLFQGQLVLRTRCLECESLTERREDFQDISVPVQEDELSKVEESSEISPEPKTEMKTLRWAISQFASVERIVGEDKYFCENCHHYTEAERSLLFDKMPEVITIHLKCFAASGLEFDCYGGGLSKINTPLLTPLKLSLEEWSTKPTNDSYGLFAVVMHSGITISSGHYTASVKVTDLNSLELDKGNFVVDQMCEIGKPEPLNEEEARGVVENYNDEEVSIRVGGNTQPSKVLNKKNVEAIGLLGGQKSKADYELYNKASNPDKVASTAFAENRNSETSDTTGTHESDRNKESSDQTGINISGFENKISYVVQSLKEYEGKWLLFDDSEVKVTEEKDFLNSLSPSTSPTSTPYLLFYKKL
Summary of the method: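 USP1/UAF1 complex (1nM) preincubated with compound 15 min at room temperature, then Ub-Rho substrate (150nM final) added. Fluorescence read kinetically at 480/540 nm, 6 reads every 60 seconds. Buffer: 50mM HEPES pH 7.8, 0.5mM EDTA, 0.1 mg/ml BSA, 1mM TCEP, 0.01% Tween-20.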

[3] = target: Luciferin 4-monooxygenase (Photinus pyralis) (UniProt P08659); experiment: Biochemical firefly luciferase enzyme assay for NPC (AID 624030);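 note: purified P. pyralis luciferase at 10 nM with luciferin and ATP substrate; 0% = DMSO and -100% = full luciferase inhibition by PTC124 control; nearly all actives have a fitted effect of over 70% in size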
Luciferin 4-monooxygenase (Photinus pyralis), sequence (P08659 whole entry, looked up): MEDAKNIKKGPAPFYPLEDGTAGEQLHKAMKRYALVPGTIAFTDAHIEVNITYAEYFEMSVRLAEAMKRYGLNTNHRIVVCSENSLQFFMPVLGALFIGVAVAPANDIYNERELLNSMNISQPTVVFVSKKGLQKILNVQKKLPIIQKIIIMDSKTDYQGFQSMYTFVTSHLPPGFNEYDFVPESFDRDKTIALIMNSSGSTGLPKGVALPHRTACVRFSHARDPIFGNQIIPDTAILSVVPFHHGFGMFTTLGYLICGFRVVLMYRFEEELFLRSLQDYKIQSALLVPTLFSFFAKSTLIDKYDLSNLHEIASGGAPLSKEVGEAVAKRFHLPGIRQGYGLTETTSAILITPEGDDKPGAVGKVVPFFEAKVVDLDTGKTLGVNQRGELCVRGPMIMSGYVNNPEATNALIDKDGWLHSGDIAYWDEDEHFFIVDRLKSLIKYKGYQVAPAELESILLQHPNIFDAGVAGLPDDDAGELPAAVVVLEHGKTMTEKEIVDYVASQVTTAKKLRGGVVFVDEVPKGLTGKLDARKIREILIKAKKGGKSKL
Summary of the method: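 Counter-screen for direct inhibition of the luciferase enzyme by approved-drug library compounds, run at 10 nM enzyme in 50 mM Tris acetate (final). Luminescence was read within 5 min of enzyme-buffer addition and normalized to PTC124 versus DMSO (0%).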

[4] = S16 Schwann cell PMP22 intronic element beta-lactamase assay (AID 624044; calls by dose curve;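 note: 0% = DMSO and -100% = potassium clavulanate positive control; nearly all actives have a fitted effect of over 15% in size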); conditions: S16 rat Schwann cells, PMP22 element beta-lactamase FRET, 24 h; ratio activity, negative = inhibition: at 38.3 µM (top of the series) unless noted
Summary of the method: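 Rat S16 Schwann cells with beta-Lac driven by a PMP22 intronic element, compound-treated 24 h at 37 °C. LiveBLAzer FRET B/G read: 460 nm normalized to potassium clavulanate vs DMSO; 535 nm FRET as viability; concentration-effect curves classified.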

[5] = target: Glutathione peroxidase 1 (Homo sapiens) (UniProt P07203); experiment: Primary qHTS Assay for Inhibitors of Recombinant Selenoprotein Glutathione Peroxidase 1 (GPX1) (AID 1845191); note: nearly all actives have a fitted effect of over 65% in size
Glutathione peroxidase 1 (Homo sapiens), sequence (P07203 whole entry, looked up): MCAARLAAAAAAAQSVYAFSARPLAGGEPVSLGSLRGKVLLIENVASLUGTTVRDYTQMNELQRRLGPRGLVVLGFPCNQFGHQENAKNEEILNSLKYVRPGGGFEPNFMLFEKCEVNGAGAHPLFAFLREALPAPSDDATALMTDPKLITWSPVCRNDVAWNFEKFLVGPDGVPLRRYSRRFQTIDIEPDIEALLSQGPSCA
Summary of the method: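 Recombinant GPX1 (10 nM final) was preincubated with compound for 30 min at room temperature, then reacted with 1 mM GSH, 0.5 mM CHP, 0.5 mM NADPH and 100 nM glutathione reductase; NADPH fluorescence (340/450 nm) was read at 0 and 15 min.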

[6] = target: Phospholipid hydroperoxide glutathione peroxidase GPX4 (Homo sapiens) (UniProt P36969); experiment: Primary qHTS Assay for Inhibitors of Recombinant Selenoprotein Glutathione Peroxidase 4 (GPX4) (AID 1845192); note: % is set by controls: 0 for no effect and ±100 for the full control effect; nearly all actives have a fitted effect of over 65% in size
Phospholipid hydroperoxide glutathione peroxidase GPX4 (Homo sapiens), sequence (P36969 whole entry, looked up): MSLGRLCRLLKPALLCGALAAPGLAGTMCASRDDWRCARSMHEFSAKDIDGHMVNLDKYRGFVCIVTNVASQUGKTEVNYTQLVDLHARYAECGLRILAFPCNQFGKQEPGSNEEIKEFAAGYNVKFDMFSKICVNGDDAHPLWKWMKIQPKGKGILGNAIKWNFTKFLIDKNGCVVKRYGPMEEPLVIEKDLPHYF
Summary of the method: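 GR-coupled readout: 100 nM GR, 1 mM GSH, 0.5 mM NADPH; NADPH fluorescence (ex 340/em 450 nm) read at t=0 and after 15 min RT. GPX4 200 nM, preincubated 30 min with compound; substrate 0.5 mM CHP.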

[7] = qHTS profiling for inhibitors of Plasmodium falciparum proliferation (AID 504749); note: nearly all actives have a fitted effect of over 60% in size; note: potency is the fitted concentration of half-maximal effect;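 for activity, negative = inhibition: 0% = DMSO vehicle and full inhibition = artemisinin control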; conditions: P. falciparum in erythrocytes, SYBR Green DNA, 72 h, at 28.7 µM (top of the series)
Summary of the method: (§1)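 P. falciparum-infected erythrocytes (0.3% parasitemia, 2.5% hematocrit final) were exposed to compounds for 72 h at 37 C in 5% CO2, then lysed with SYBR Green buffer overnight at room temperature; parasite DNA fluorescence was normalized to artemisinin and DMSO controls.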

3D7 = experiment: as above; conditions: P. falciparum in erythrocytes, SYBR Green DNA, 72 h; series mostly up to 28.7 µM
Summary of the method: as §1

7G8 = experiment: as above; conditions: P. falciparum in erythrocytes, SYBR Green DNA, 72 h; series mostly up to 12.8 µM
Summary of the method: as §1

AA1029 = experiment: as above; conditions: P. falciparum in erythrocytes, SYBR Green DNA, 72 h; series mostly up to 28.7 µM
Summary of the method: as §1

ATS189 = experiment: as above; conditions: P. falciparum in erythrocytes, SYBR Green DNA, 72 h; series mostly up to 28.7 µM
Summary of the method: as §1

ATS95 = experiment: as above; conditions: P. falciparum in erythrocytes, SYBR Green DNA, 72 h; series mostly up to 28.7 µM
Summary of the method: as §1

C2A = experiment: as above; conditions: P. falciparum in erythrocytes, SYBR Green DNA, 72 h; series mostly up to 28.7 µM
Summary of the method: as §1

CP185 = experiment: as above; conditions: P. falciparum in erythrocytes, SYBR Green DNA, 72 h; series mostly up to 28.7 µM
Summary of the method: as §1

CP191 = experiment: as above; conditions: P. falciparum in erythrocytes, SYBR Green DNA, 72 h; series mostly up to 28.7 µM
Summary of the method: as §1

CP192 = experiment: as above; conditions: P. falciparum in erythrocytes, SYBR Green DNA, 72 h; series mostly up to 28.7 µM
Summary of the method: as §1

CP194 = experiment: as above; conditions: P. falciparum in erythrocytes, SYBR Green DNA, 72 h; series mostly up to 28.7 µM
Summary of the method: as §1

CP201 = experiment: as above; conditions: P. falciparum in erythrocytes, SYBR Green DNA, 72 h; series mostly up to 28.7 µM
Summary of the method: as §1

CP211 = experiment: as above; conditions: P. falciparum in erythrocytes, SYBR Green DNA, 72 h; series mostly up to 28.7 µM
Summary of the method: as §1

CP215 = experiment: as above; conditions: P. falciparum in erythrocytes, SYBR Green DNA, 72 h; series mostly up to 28.7 µM
Summary of the method: as §1

CP217 = experiment: as above; conditions: P. falciparum in erythrocytes, SYBR Green DNA, 72 h; series mostly up to 28.7 µM
Summary of the method: as §1

CP238 = experiment: as above; conditions: P. falciparum in erythrocytes, SYBR Green DNA, 72 h; series mostly up to 28.7 µM
Summary of the method: as §1

CP247 = experiment: as above; conditions: P. falciparum in erythrocytes, SYBR Green DNA, 72 h; series mostly up to 28.7 µM
Summary of the method: as §1

CP250 = experiment: as above; conditions: P. falciparum in erythrocytes, SYBR Green DNA, 72 h; series mostly up to 12.8 µM
Summary of the method: as §1

CP252 = experiment: as above; conditions: P. falciparum in erythrocytes, SYBR Green DNA, 72 h; series mostly up to 12.8 µM
Summary of the method: as §1

CP256 = experiment: as above; conditions: P. falciparum in erythrocytes, SYBR Green DNA, 72 h; series mostly up to 28.7 µM
Summary of the method: as §1

CP260 = experiment: as above; conditions: P. falciparum in erythrocytes, SYBR Green DNA, 72 h; series mostly up to 28.7 µM
Summary of the method: as §1

CP262 = experiment: as above; conditions: P. falciparum in erythrocytes, SYBR Green DNA, 72 h; series mostly up to 28.7 µM
Summary of the method: as §1

CP265 = experiment: as above; conditions: P. falciparum in erythrocytes, SYBR Green DNA, 72 h; series mostly up to 12.8 µM
Summary of the method: as §1

CP266 = experiment: as above; conditions: P. falciparum in erythrocytes, SYBR Green DNA, 72 h; series mostly up to 12.8 µM
Summary of the method: as §1

CP268 = experiment: as above; conditions: P. falciparum in erythrocytes, SYBR Green DNA, 72 h; series mostly up to 28.7 µM
Summary of the method: as §1

CP269 = experiment: as above; conditions: P. falciparum in erythrocytes, SYBR Green DNA, 72 h; series mostly up to 28.7 µM
Summary of the method: as §1

CP286 = experiment: as above; conditions: P. falciparum in erythrocytes, SYBR Green DNA, 72 h; series mostly up to 28.7 µM
Summary of the method: as §1

CP291 = experiment: as above; conditions: P. falciparum in erythrocytes, SYBR Green DNA, 72 h; series mostly up to 28.7 µM
Summary of the method: as §1

CP297 = experiment: as above; conditions: P. falciparum in erythrocytes, SYBR Green DNA, 72 h; series mostly up to 28.7 µM
Summary of the method: as §1

CP305 = experiment: as above; conditions: P. falciparum in erythrocytes, SYBR Green DNA, 72 h; series mostly up to 28.7 µM
Summary of the method: as §1

CP315 = experiment: as above; conditions: P. falciparum in erythrocytes, SYBR Green DNA, 72 h; series mostly up to 28.7 µM
Summary of the method: as §1

CP325 = experiment: as above; conditions: P. falciparum in erythrocytes, SYBR Green DNA, 72 h; series mostly up to 28.7 µM
Summary of the method: as §1

CP329 = experiment: as above; conditions: P. falciparum in erythrocytes, SYBR Green DNA, 72 h; series mostly up to 28.7 µM
Summary of the method: as §1

CP335 = experiment: as above; conditions: P. falciparum in erythrocytes, SYBR Green DNA, 72 h; series mostly up to 12.8 µM
Summary of the method: as §1

DFO2036 = experiment: as above; conditions: P. falciparum in erythrocytes, SYBR Green DNA, 72 h; series mostly up to 28.7 µM
Summary of the method: as §1

DIV14 = experiment: as above; conditions: P. falciparum in erythrocytes, SYBR Green DNA, 72 h; series mostly up to 28.7 µM
Summary of the method: as §1

Dd2 = experiment: as above; conditions: P. falciparum in erythrocytes, SYBR Green DNA, 72 h; series mostly up to 28.7 µM
Summary of the method: as §1

ECU = experiment: as above; conditions: P. falciparum in erythrocytes, SYBR Green DNA, 72 h; series mostly up to 28.7 µM
Summary of the method: as §1

FAB9 = experiment: as above; conditions: P. falciparum in erythrocytes, SYBR Green DNA, 72 h; series mostly up to 28.7 µM
Summary of the method: as §1

GB4 = experiment: as above; conditions: P. falciparum in erythrocytes, SYBR Green DNA, 72 h; series mostly up to 28.7 µM
Summary of the method: as §1

ICS = experiment: as above; conditions: P. falciparum in erythrocytes, SYBR Green DNA, 72 h; series mostly up to 28.7 µM
Summary of the method: as §1

JCK = experiment: as above; conditions: P. falciparum in erythrocytes, SYBR Green DNA, 72 h; series mostly up to 28.7 µM
Summary of the method: as §1

P94_40 = experiment: as above; conditions: P. falciparum in erythrocytes, SYBR Green DNA, 72 h; series mostly up to 28.7 µM
Summary of the method: as §1

PC49 = experiment: as above; conditions: P. falciparum in erythrocytes, SYBR Green DNA, 72 h; series mostly up to 28.7 µM
Summary of the method: as §1

TAB109 = experiment: as above; conditions: P. falciparum in erythrocytes, SYBR Green DNA, 72 h; series mostly up to 12.8 µM
Summary of the method: as §1

TAB113 = experiment: as above; conditions: P. falciparum in erythrocytes, SYBR Green DNA, 72 h; series mostly up to 28.7 µM
Summary of the method: as §1

C[C@]12CC[C@H](O)C[C@H]1CCC1C2CC[C@]2(C)[C@@H](c3ccc(=O)oc3)C[C@H]3O[C@]132 (stereo partly drawn)
inactive: Potency [1] | Potency [2] | Potency [3] | Potency [4] | Potency [5] | Potency [6] | activity, negative = inhibition ([7]; parasite line A) -25.7% | activity, negative = inhibition ([7]; parasite line B) -8.73% | Potency (3D7) | Potency (AA1029) | Potency (ATS189) | Potency (ATS95) | Potency (C2A) | Potency (CP185) | Potency (CP191) | Potency (CP192) | Potency (CP194) | Potency (CP201) | Potency (CP211) | Potency (CP215) | Potency (CP217) | Potency (CP238) | Potency (CP247) | Potency (CP250) | Potency (CP252) | Potency (CP256) | Potency (CP260) | Potency (CP262) | Potency (CP265) | Potency (CP266) | Potency (CP268) | Potency (CP269) | Potency (CP286) | Potency (CP291) | Potency (CP297) | Potency (CP305) | Potency (CP315) | Potency (CP325) | Potency (CP329) | Potency (CP335) | Potency (DFO2036) | Potency (Dd2) | Potency (ECU) | Potency (FAB9) | Potency (GB4) | Potency (JCK) | Potency (P94_40) | Potency (PC49) | Potency (TAB109) | Potency (TAB113)
active: Potency (7G8) 11.2 µM | Potency (DIV14) 13.5 µM | Potency (ICS) 7.08 µM
